mHTT-CaM PPI inh: inhibitors of human mutant huntingtin-calmodulin interaction | P42858 | AlphaScreen His-mHTT/GST-CaM binding, luminescence | inhibition, % at 15 µM | hit rate 3.6% among 190,000;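 further: 0% = both proteins with DMSO and 100% = one protein alone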
Pf apPOL block: Pf-apPOL DNA polymerase inhibition. inhibition, % at 10 µM. hit rate 0.25% among 210,000. Recombinant Pf-apPOL, molecular beacon fluorescence, 1.5 h. AID 1794808
Numbers without * were called inactive; x = no result given. The sample as a whole holds a higher share of hits than the screen did. No stated cut-off is given here; in the data, active means inhibition above about 50%; inactive means the rest.

SMILES	mHTT-CaM PPI inh	Pf apPOL block
CCN(CC)CCC(c1ccc(OC)cc1)c1c(O)cc(OC)cc1OC (stereo unspecified)	16	-2
COc1ccc2oc(C)c(C(C)=O)c2c1	-7	98*
O=C(C1CCC(CNS(=O)(=O)c2ccc(Br)s2)CC1)N1CCCCC1 (stereo unspecified)	-3	-9
COc1ccccc1N1C(=O)/C(=C/c2ccc([N+](=O)[O-])cc2)C=C1c1ccccc1	32	-1
O=C(c1ccc(F)cc1F)N1CCCCC1CCN1CCOCC1 (stereo unspecified)	6	8
Cc1nc(-c2ccncc2)nc2c1CCC(=O)N2CCC1=CCCCC1	13	6
CC(C)C(=O)NC(c1ccc(Cl)cc1Cl)c1ccc2cccnc2c1O (stereo unspecified)	96*	-66
CNC(=O)C(C1CCCC1)N1CCN(C(=O)c2ccc(Cl)cc2)CC1 (stereo unspecified)	5	-1
O=C(CSc1n[nH]c(-c2ccco2)n1)c1cccc([N+](=O)[O-])c1	13	-4
CCC(=O)N1CCc2c(C(=O)NC3CC3)cccc21	-4	-4
COc1cc(CN2CCCCCCC2)cc([N+](=O)[O-])c1O	5	-6
CCCC1CCc2c(sc(NC(=O)c3ccncc3)c2C(N)=O)C1 (stereo unspecified)	-5	66*
COc1cccc(CC(=O)N2CCCC2c2c(C)noc2C)c1 (stereo unspecified)	1	0
Cc1ccc2oc(C(=O)N3CCN(c4cccc(C(F)(F)F)c4)CC3)cc2n1	72*	-10
O=C(NCc1ccco1)c1nn(-c2ccc(F)cc2)cc1OCc1ccc(F)cc1	-4	-38
Clc1ccc(-c2nc(-c3ccc4nncn4c3)no2)cc1	2	0
CC(C)C(C(=O)O)N1C(=O)C(=Cc2cccc(Br)c2)SC1=S (stereo unspecified)	59*	-31
Cc1c(C(=O)NCc2ccc(F)cc2)oc2ccc(S(=O)(=O)N3CCCCCC3)cc12	-2	52*
Cc1cc(O)cc2c1C(=O)C(=Cc1cc3ccccc3o1)O2	55*	-2
O=C(O)CCCN1C(=O)C2C3C=CC(C3)C2C1=O (stereo unspecified)	-4	6
O=C(CCCn1cccc1)Nc1ccc2c(c1)OCCO2	7	78*
COc1cccc(C2C3=C(CC(C)(C)CC3=O)NC3=C2C(=O)c2ccccc23)c1OC (stereo unspecified)	44	-6
Cc1cccc(NCc2ccc3c(c2)OCO3)c1	39	7
CCS(=O)(=O)N1CCC(c2nc(C3CC3)no2)C1 (stereo unspecified)	-5	-1
CCC(=O)N(C)CC(=O)N1N=C(c2ccc(C)c(C)c2)CC1c1ccccc1 (stereo unspecified)	56*	1
SMILES	mHTT-CaM PPI inh	Pf apPOL block
COc1ccc(C(=O)N2CCc3c(c(C(=O)NCc4ccccc4)nn3C)C2)c(OC)c1	51*	-10
O=C(NCc1cccnc1)c1cn2ccnc(-c3ccccc3)c2n1	14	4
CCOc1ccc(C(=O)Nc2cccc(C)n2)cc1OCC	1	-4
COc1cccc(CN2CCc3c([nH]c4ccccc34)C2)c1OC	18	5
COc1c(C)cccc1C1=N/C(=C/c2ccc(Cl)cc2)C(=O)O1	6	0
O=C1CN(S(=O)(=O)c2ccc(Br)cc2)c2ccccc2N1	-5	-155
O=C(O)C1C2C=CC(C2)C1C(=O)Nc1nc(-c2ccc(Cl)s2)cs1 (stereo unspecified)	20	-5
Cc1nc2c(C(=O)NCc3ccccn3)cnn2c(C)c1Cc1cccc(Cl)c1	72*	-6
Cn1nc(C(=O)NCc2ccc(Cl)cc2)c2c1CCN(C(=O)CC1CCCC1)C2	41	3
C=CCn1c(N=Cc2ccc(Cl)cc2)nc2ccccc21	1	0
C#CCN(C)C(=O)c1ncn(-c2ccccc2)n1	-2	-5
CCN1CCC2(CC1)N=C(c1ccc(C)cc1C)CC(c1cc(Cl)ccc1O)N2 (stereo unspecified)	90*	1
COc1ccc(Cc2nnc(NC(=O)Nc3cccs3)o2)cc1	54*	-1
Cc1ccc(C)n1-c1ccc(C(=O)ON2C(=O)CCC2=O)cc1	x	82*
O=C(CCCCC(=O)n1cccn1)n1cccn1	-6	3
O=C(c1ccccc1)N1CCCC2(C1)Nc1ccccc1NC2=NC1CCCC1 (stereo unspecified)	32	2
COc1c(Cl)cc(Cl)cc1C=NC1=NN(c2ccccc2)CC1	21	-1
CCSc1nnc2c(n1)OC(c1cn[nH]c1-c1ccccc1)Nc1ccccc1-2 (stereo unspecified)	7	-6
Cn1nc(COCc2ccccc2)c2c1CCN(S(=O)(=O)c1ccc3c(c1)CCC3)C2	56*	-2
COc1ccc2[nH]cc(CCN3CC(C(=O)Nc4ccc(C)cc4C)CC3=O)c2c1 (stereo unspecified)	12	-3
COc1ccc(NC(=O)c2cc3c(n2C)CCN(Cc2ccc(F)cc2)C3)cc1	99*	-5
O=[N+]([O-])c1cc(Cl)ccc1NCCNS(=O)(=O)c1ccccc1	41	-1
O=[N+]([O-])c1ccc2c(N=Nc3ccc4ccccc4c3O)c(O)cc(S(=O)(=O)O)c2c1	100*	x
Cn1nc(COCc2ccccc2)c2c1CCN(S(=O)(=O)c1ccc(F)cc1)C2	30	2
COc1ccc(OC)c(NC(=O)c2ccc(Cl)cc2)c1	-6	-3
SMILES	mHTT-CaM PPI inh	Pf apPOL block
CCCCn1c(N2CCCC(C(=O)N3CCCC3)C2)nc2ccccc21 (stereo unspecified)	30	-12
COc1ccc(C(CC(=O)O)NC(=O)c2ccc(F)cc2)cc1OC (stereo unspecified)	-4	-6
Cc1cc(C)cc(NC(=O)Cc2nc(-c3ccccn3)n[nH]2)c1	78*	-9
O=C(NCCCN1CCCc2ccccc21)C1CCc2nc(N3CCCCC3)ncc2C1 (stereo unspecified)	54*	-4
COc1cc(/C=C2\C(=O)NN(c3ccc(C)c(C)c3)C2=O)cc(Cl)c1OC	58*	-6
O=C1c2[nH]nc(-c3ccccc3)c2C(c2cccc([N+](=O)[O-])c2)N1c1ccccc1 (stereo unspecified)	28	28
CC1CCc2onc(C(=O)N(Cc3ccco3)C3CCCC3)c2C1 (stereo unspecified)	-9	0
Cc1nnc(N2C(=O)C(O)=C(C(=O)c3ccco3)C2c2cccc(Oc3ccccc3)c2)s1 (stereo unspecified)	56*	-10
CCC(=O)N1CCc2c(c(C(=O)NCc3ccc(F)cc3)nn2C)C1	18	-6
Cc1ccc(/C=C2\N=C(c3cc(Cl)ccc3Cl)OC2=O)o1	8	-4
COc1ccc(OC)c(CNC(=O)c2ccc3c(c2)nc2n3CCC(C)C2)c1 (stereo unspecified)	3	-6
O=[N+]([O-])c1ccc(Sc2nc3ccccc3o2)c([N+](=O)[O-])c1	12	2
COc1cccc(CNc2cccc(F)c2)c1	-34	-14
COc1cccc(C2CC(c3cc(OC)c(OC)c(OC)c3)n3ncnc3N2)c1 (stereo unspecified)	-2	-5
COc1ccc(NC(=O)CSc2cn(Cc3cccc(F)c3)c3ccccc23)cc1	11	0
COc1ccc(Br)c(/C=C/c2ccc3cccc(O)c3n2)c1	65*	-1
COc1ccc(S(=O)(=O)N2CC3CN(C(=O)Nc4cccc(OC)c4)CC(C2)O3)cc1	-8	-6
COc1ccccc1NC(=O)c1c(NCc2sccc2C)sc2c1CCC2	56*	-20
